Among all 69,000 compounds or so, about 8,600 (12%) showed an effect of 50% or more. What follows is part of a selection rich in strong results, with near analogues and random picks from the rest.
system: Plasmodium berghei; assay: Screen against P. berghei liver stage (PbLuc), transformed with Luciferase, at 10uM; type: functional, HepG2; conditions: tested at 10 uM

SMILES | INHIBITION [%]
CC(C)c1nnc(CNC2CCCN(Cc3noc(C4CC4)n3)C2)o1 (stereo not given) | 19.5
Cn1cnc2c1CCN(Cc1nc(-c3ccsc3)no1)C2 | 52.7
COCCNC(=O)c1cc(COc2cncc(Cl)c2)on1 | 25.8
CC(=O)Nc1ccc(S(=O)(=O)NC(=O)CCC2CCCO2)cc1 (stereo not given) | 57.2
CC1CCN(C(=O)Cn2nc(Br)nc2Br)CC1 | -12.7
O=C(NCC1(O)COCCN(Cc2cccc(O)c2)C1)c1cscn1 (stereo not given) | -19.7
COc1cc(CN(C)C(=O)Cc2c(C)nn(C)c2C)ccc1OC(F)F | 93.4
CCn1nnc(NCc2ccc(-c3ccc(Br)cc3)o2)n1 | 12.3
O=C(NCc1cnc2n1CCN(CC1CC1)C2)C1CC1 | -30
CCCn1nnnc1COC(=O)C1COc2ccccc2O1 (stereo not given) | 49
CCC(C)N(Cc1sccc1C)C(=O)c1ccc2cccnc2n1 (stereo not given) | 11.2
NC(=O)c1c[nH]nc1NCc1ccc2c(c1)OCO2 | 4.35
O=C1NCCN1C1CCN(CCOc2ccccc2Cl)CC1 | 22.6
CN1C(=O)C[C@@H]2[C@@H]1CCN2S(=O)(=O)Cc1ccccc1 | 26.8
Cc1nc(N(C)C)nc2c1COCC21CCN(C(=O)NCC(C)C)C1 (stereo not given) | -43.8
CC1CN(CC2CCCC2)CCN1c1ccc2nncn2n1 (stereo not given) | 82.6
CN(C)S(=O)(=O)N1CCC2(COCc3cnc(-c4cccnc4)nc32)C1 (stereo not given) | 59.3
COCc1noc(CN2C[C@H](C3CC3)[C@@H](N(C)C)C2)n1 | 17.1
COc1ccccc1OCc1cc(C(=O)N2CCN[C@H](C)C2)n[nH]1 | 51.8
CNc1cccc(C2CCCN(C(=O)c3cnccn3)C2)n1 (stereo not given) | -37
CC(=O)N1CCCC1c1nc(CN(C)C(=O)C(C)C)cc(N(C)C)n1 (stereo not given) | 23.9
N[C@H]1CN(C(=O)c2ccc(Cl)cc2O)C[C@@H]1C1CC1 | 61
Cc1nc2cc(NC(=O)Cn3ncc(N4CCCC4)cc3=O)ccc2s1 | 41.2
COc1ccc(F)cc1-c1ccccc1CC1(C(=O)O)CCOCC1 | 26.7
CC(=O)c1ccc(C(=O)NCCCOC(C)c2ccccc2)s1 (stereo not given) | 29.2
Cc1cc(C)c(C(=O)N2CCCC(O)(CN3CCCC3)C2)cc1C (stereo not given) | 34.9
COCC(=O)N1CCC2(CC1)COCCN2Cc1ccc(F)cc1 | 26.4
c1cnc(NC2COC3(CCN(Cc4cccs4)CC3)C2)nc1 (stereo not given) | -23.8

SMILES | INHIBITION [%]
C=C(C)Cn1c(=O)nc(N)c2c(-c3ccc(OC)cc3)csc21 | 33.2
CC(C#N)NS(=O)(=O)c1cccc(C(C)C)c1 (stereo not given) | 22.3
O=C(C1CN(CC2CCOCC2)CC12CCOCC2)N1CCCC1 (stereo not given) | 29.8
COC(=O)CC(NC(=O)c1cccc(N2CCCC2=O)c1)C(=O)OC (stereo not given) | 2.55
CCc1cnc2c(c1Nc1ccc(OC)cc1)c(=O)n(C)c(=O)n2C | -50.5
COc1ccc(CN2CCCC(Cn3nc(C)nc3C)C2)cc1F (stereo not given) | -15.8
Cn1cc(CN2Cc3cn(C)nc3C(COCC3CC3)C2)cn1 (stereo not given) | 34.6
Cc1ccc2c(n1)N(CCN(C)C)CCN(C(=O)N1CCOCC1)C2 | 18.3
Cc1nc(CN(C)Cc2cnc(N3CCOCC3)s2)no1 | 32.1
O=C(NC1CCN(c2ccc(-c3ccccc3F)nn2)C1)c1cc[nH]n1 (stereo not given) | 49.5
Cc1cccc(-n2cc3[nH]c(=O)[nH]n3c2=O)c1 | 36.3
CC(=O)c1cc(CN2C[C@@H]3CC[C@H]2CN(Cc2c(C)noc2C)C3)cs1 | -33.5
COCCC(C)NC(=O)N1CCC(n2ccc(C(F)(F)F)n2)CC1 (stereo not given) | 15.7
O=C1CCN(C(=O)NCc2ccccc2Oc2ccccc2)CCN1 | 11.4
CC(C)N(C)C(=O)c1ccc(Cl)c(NC(=O)CCN2C(=O)CCC2=O)c1 | 35.2
O=C(NCc1cccnc1)[C@@H]1C[C@H]2[C@H](CCN2c2ncccn2)O1 | 73
NC(=O)c1cc(C2CCCN(Cc3ccc4c(c3)OCCO4)C2)n[nH]1 (stereo not given) | 11.8
CC(C)CNC(=O)c1cc(Br)c2c(c1)OCCO2 | 51.8
CCCN1CCCCCC1Cc1c(C(=O)NC)sc2ccccc12 (stereo not given) | 17.235
Cc1cc(NC(=O)Cn2ncc(SCC(N)=O)c(Cl)c2=O)ccc1Br | 49.7
Cc1nn(CC(C)C)c(N(C)C)c1CNCc1cc2ccccc2[nH]1 | 67.3
CN(C)C[C@]12COC[C@H]1CN(Cc1ccc3ccccc3n1)C2 | 4.02
O=S(=O)(c1ccc(F)cc1)N1CC[C@H]2[C@H]1CCN2c1ncccn1 | 2.4
CCc1noc(C(C)N(C)CC(=O)Nc2c(C)cccc2C)n1 (stereo not given) | -8.69
Cc1ncoc1C(=O)N1CCOC(Cc2ccccc2)C1 (stereo not given) | 55
CCN(CC)S(=O)(=O)c1csc(C(=O)N2CCC(C(N)=O)CC2)c1 | 49.9
Cc1nc(C)n(C2CCCN(C(=O)COc3cccc(C#N)c3)C2)n1 (stereo not given) | 22.3

Source: ChEMBL document CHEMBL4513216, “Probing the Open Global Health Chemical Diversity Library for Multistage-Active Starting Points for Next-Generation Antimalarials” (ACS Infect Dis, 2020)
